# Source: PubChem BioAssay AID588342 (National Center for Advancing Translational Sciences (NCATS), 2011)
# Among all 360,000 compounds or so, about 25,000 (6.9%) were called active. Not shown: some 9% with an inconclusive outcome. The call rests on the fitted dose curve; in most records, active means well fitted inhibition curve with a large enough effect; inconclusive means small, poorly fitted or top-dose-only effect; inactive means flat fitted curve, though single readings scatter. For the sample, actives were picked, then their nearest neighbours and some compounds at random.
# Target: Luciferin 4-monooxygenase (Photinus pyralis) (UniProt P08659)
# Assay: qHTS profiling assay for firefly luciferase inhibitor/activator using purifed enzyme and Km concentrations of substrates (counterscreen for miR-21 project); further: nearly all actives have a fitted effect of over 55% in size;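 on activity change, negative = inhibition: plate controls were vehicle for no effect and reference inhibitor for full effect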
# Conditions: purified FLuc, luminescence inhibition; series mostly up to 57.5 µM; activity change, negative = inhibition: at the top concentration
# How it was run: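 Purified P. pyralis luciferase (10nM final) with 10uM D-luciferin and 10uM ATP (Km levels) in 50mM Tris acetate pH 7.5, 10mM Mg acetate, 0.01% Tween-20, 0.05% BSA; qHTS 6-point titration, ~60 µM downward; luminescence read.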
# Potency means the concentration at half of the fitted maximal effect.
# Chain of Luciferin 4-monooxygenase (Photinus pyralis) (P08659 whole entry, looked up): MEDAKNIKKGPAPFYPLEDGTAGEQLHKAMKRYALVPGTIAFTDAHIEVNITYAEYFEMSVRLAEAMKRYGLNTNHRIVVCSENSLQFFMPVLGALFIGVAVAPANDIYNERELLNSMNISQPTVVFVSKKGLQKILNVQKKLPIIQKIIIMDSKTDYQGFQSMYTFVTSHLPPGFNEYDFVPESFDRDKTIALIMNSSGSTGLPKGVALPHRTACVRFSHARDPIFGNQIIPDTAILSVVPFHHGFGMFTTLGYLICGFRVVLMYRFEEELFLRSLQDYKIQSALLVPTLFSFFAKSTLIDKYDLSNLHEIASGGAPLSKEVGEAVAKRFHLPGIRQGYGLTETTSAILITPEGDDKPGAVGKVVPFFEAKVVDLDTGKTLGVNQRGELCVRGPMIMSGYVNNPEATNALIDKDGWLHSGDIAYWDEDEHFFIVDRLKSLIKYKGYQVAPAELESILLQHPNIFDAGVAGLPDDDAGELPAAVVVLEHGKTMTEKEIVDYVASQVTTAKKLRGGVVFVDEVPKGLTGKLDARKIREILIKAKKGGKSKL
Compound,"activity change, negative = inhibition",Potency
COC(=O)C1=C(C)N(c2ccc(Br)cc2)C(=O)/C1=C\c1ccco1,-2.45% (inactive),
COc1cccc(C(=O)NCc2ccc3c(c2)CCN3C(=O)c2ccncc2)c1,1.74% (inactive),
CCCCN1C(=O)CC(N2CCOCC2)C1=O (configuration not stated),-0.0203% (inactive),
O=C(Cn1ncc2c3ccccc3n(Cc3ccccc3)c2c1=O)NC1CCCCCC1,-4.42% (inactive),
O=C(CCc1nc(CN2CCN(S(=O)(=O)c3ccc(F)cc3)CC2)no1)N1CCCCC1,-0.23% (inactive),
CN(C)S(=O)(=O)c1cccc(NC(=O)COc2ccc3ccccc3c2)c1,,6.01 µM (active)
O=C(c1cnn(-c2ccc(F)cc2)c1-n1cccc1)N1CCN(c2ccc(F)cc2)CC1,-9.96% (inactive),
COc1cc2c(=O)c(S(=O)(=O)c3ccc(C(C)C)cc3)cn(Cc3ccccc3C)c2cc1OC,-1.62% (inactive),
CCOc1ccc(NC(=O)CCC(=O)N/N=C/c2ccc([N+](=O)[O-])s2)cc1,5.81% (inactive),
CC(NS(=O)(=O)c1ccc(Cl)cc1)C(=O)Nc1ccc2c(c1)OCCO2 (configuration not stated),0.952% (inactive),
O=C(CCc1ccccc1)Nc1ncc([N+](=O)[O-])s1,,15.1 µM (active)
CCN(Cc1ccccc1)C(=O)c1cn(-c2cccc(OC)c2)c(=O)c2ccccc12,-12% (inactive),
Cc1ccc2nc(/C(C#N)=C\c3ccc(OC(=O)c4cccs4)cc3)[nH]c2c1,-3.56% (inactive),
COC(=O)c1sccc1NC(=O)COc1ccc(Cl)cc1,-15.4% (inactive),
O=C(O)Cc1sc(-c2ccccc2)nc1-c1cccs1,,23.9 µM (active)
COc1ccc2cc(CNc3ccc(OC)c(OC)c3)c(=O)n(CC(=O)Nc3ccccc3F)c2c1,5.48% (inactive),
O=C(NC1CCCCCC1)C1CCN(C(=O)c2ccc(Cl)cc2)CC1,-1.62% (inactive),
Cc1ccc(Nc2nc(N)nc(CSc3nnc(C)s3)n2)cc1,,10.7 µM (active)
CCOC(=O)Cc1csc(NC(=O)Nc2ccccc2)n1,,12 µM (active)
CCN(C(=O)COC(=O)c1sccc1C)c1c(N)n(Cc2ccccc2)c(=O)[nH]c1=O,0.789% (inactive),
CN(C(=O)CSc1nc2ccc(NC(=O)COc3ccccc3)cc2s1)c1ccccc1,-14.5% (inactive),
O=[N+]([O-])c1ccc2c(c1)C(N1CCOCC1)/C(=C/C1(O)CCCCC1)O2 (configuration not stated),-4.29% (inactive),
O=C(CSc1oc(-c2ccco2)nc1S(=O)(=O)c1ccc(Cl)cc1)c1ccccc1,1.52% (inactive),
CCc1ccc(S(=O)(=O)c2nnn3c2nc(N2CCN(CC)CC2)c2sccc23)cc1,1.88% (inactive),
Cc1ccccc1-c1cc(C(=O)NCC2CC2)n(CC2CC(c3cccnc3)=NO2)n1 (configuration not stated),-1.55% (inactive),
CSCCC(NS(=O)(=O)c1ccc2c(c1)oc(=O)n2C)C(=O)NC1CCCc2ccccc21 (configuration not stated),5.78% (inactive),

Compound,"activity change, negative = inhibition",Potency
CCOC(=O)c1sc(NC(=O)c2sc(C)nc2C)nc1C,,6.01 µM (active)
O=C(Nc1ccc(S(=O)(=O)Nc2nccs2)cc1)c1cccc(S(=O)(=O)N2CCOCC2)c1,-17.3% (inactive),
Cn1c(C(=O)N2CCC(C(=O)N3CCN(c4ccccc4)CC3)CC2)cc2sccc21,-7.63% (inactive),
CN(Cc1ccccc1)c1ncnc2onc(-c3ccc(F)cc3)c12,-17.8% (inactive),
Cc1ccc(O)c(NC(=O)c2cc(-c3ccco3)on2)c1,,6.01 µM (active)
COc1ccc(NC(=O)CSc2nccn2Cc2ccc3c(c2)OCO3)cc1,-10.3% (inactive),
O=C(CSc1ncc(S(=O)(=O)c2ccc(Br)cc2)c(=O)[nH]1)Nc1ccc2c(c1)OCCO2,,9.53 µM (active)
COc1ccccc1CN(C)C(=O)c1cc2ccccc2o1,-12.7% (inactive),
CN(C(=O)Cn1nnc(-c2ccc(F)cc2)n1)C1CCS(=O)(=O)C1 (configuration not stated),3.37% (inactive),
O=S(=O)(NCc1ccco1)c1cnc(Cl)c(Cl)c1,-0.879% (inactive),
Cc1cc(C)c(NC(=O)CS(=O)CC(=O)Nc2cccnc2)c(C)c1 (configuration not stated),0.546% (inactive),
C/C(N)=C(/C#N)C(=O)COC(=O)C1CCN(C(=O)c2ccc(Cl)cc2)CC1,-1.2% (inactive),
Cc1ccccc1C(=O)Nc1ccccc1NC(=O)c1ccccc1C,-0.392% (inactive),
Cc1ccc(-c2noc(CC(c3ccccc3)c3ccccc3)n2)cc1,10.8% (inactive),
COc1ccc(C(=O)Nc2sc(C)c(C)c2CN2CCOCC2)cc1,,23.9 µM (active)
CC(=C/c1ccccc1)/C=N/NC(=O)c1cc(C)oc1C,,1.35 µM (active)
S=C(Nc1ccc(Br)cc1Cl)NC1CCN(Cc2ccccc2)CC1,0.728% (inactive),
CCCc1nnc(NC(=O)c2cccs2)s1,,16.9 µM (active)
CC(C)c1ccc(NC(=O)Cn2ncc3ccccc32)cc1,,10.7 µM (active)
CCc1cc2c(-c3ccccc3)cc(=O)oc2c2c1OCN(Cc1ccc(C)cc1)C2,-2.21% (inactive),
CC1CC(C)CN(CCC(=O)Nc2ccc3c(c2)CCC3)C1 (configuration not stated),2.31% (inactive),
CCN(CC(=O)Nc1ccccc1OC)C(=O)CC1CC2CCC1C2 (configuration not stated),-0.227% (inactive),
O=C(CN1C(=O)C2C3C=CC(C3)C2C1=O)Nc1nc(-c2ccccn2)cs1 (configuration not stated),-3.95% (inactive),
CN(C(=O)COC(=O)Cn1cnc2c1c(=O)n(C)c(=O)n2C)C1(C#N)CCCCC1,3.02% (inactive),
COc1ccc(C)cc1S(=O)(=O)Nc1cc2c3c(c1)CCC(=O)N3CCC2,0.954% (inactive),
O=C(Nc1ccncc1)c1c(F)cccc1F,-3.22% (inactive),

Compound,"activity change, negative = inhibition",Potency
O=[N+]([O-])c1ccc(F)cc1Oc1nc(-c2cccnc2)nc2ccccc12,3.95% (inactive),
Cc1ccc(CCNC(=O)Cn2c(-c3cccs3)cc3cc(F)ccc32)cc1,-1.98% (inactive),
COc1cc(NS(=O)(=O)c2ccc3c(c2)OCC(C(=O)N2CCCC2)O3)cc(OC)c1 (configuration not stated),-13.5% (inactive),
CCn1c(SCC(=O)N/N=C/c2ccncc2)nc2ccccc21,-2.42% (inactive),
CCOc1ccc(C(=O)N2CCN(CCc3ccccn3)CC2)cc1,,inactive
Cc1ccc(C(=O)/C=C/c2c(C)nn(-c3ccccc3)c2Cl)cc1,,6.01 µM (active)
O=C(CSc1nnc(-c2ccncc2)n1-c1ccc(Cl)cc1)Nc1ccc(C(=O)O)cc1,-4.75% (inactive),
COC(=O)c1ccccc1NC(=O)c1cc(-c2ccccc2O)no1,-15.2% (inactive),
CC(C)=C(NC(=O)c1ccccc1)C(=O)N/N=C(\C)c1ccccc1O,4.12% (inactive),
COc1ccc(OC)c(NC(=O)C2CCCN(S(=O)(=O)c3ccc4c(c3)CCCC(=O)N4)C2)c1 (configuration not stated),6.14% (inactive),
Cc1ccccc1-c1nc2scc(CCNC(=O)C(=O)Nc3ccc(F)cc3F)n2n1,0.856% (inactive),
Cc1cc(C(=O)N/N=C/c2ccccn2)c2ccccc2n1,-0.51% (inactive),
CCCCn1c(=O)c2oc3ccccc3c2n(CC(=O)Nc2ccccc2OC)c1=O,-0.61% (inactive),
CC(=O)Nc1ccc(NC(=O)CSc2nnnn2C2CCCCC2)cc1,1.81% (inactive),
COc1ccc(OC)c(NC(=O)c2ccc3c(c2)CCN3S(C)(=O)=O)c1,-2.22% (inactive),
Cc1cnc(NC(=O)Cn2cnc3c2c(=O)n(C)c(=O)n3C)s1,-0.119% (inactive),
COC(=O)CSc1nnc(-c2cccnc2)o1,4.39% (inactive),
COc1cccc2cc(C(=O)N(C)C)c(=O)oc12,4.57% (inactive),
O=C(OCC(=O)N1CCCCCC1)c1cnc(Cl)c(Cl)c1,-4.72% (inactive),
CCCC(=O)N1c2ccc(-c3csc(N)n3)cc2CC1C (configuration not stated),,7.57 µM (active)
CCc1nc2onc(C)c2c(=O)n1CC(=O)O,-0.818% (inactive),
O=C(O)/C=C/c1cn(-c2ccccc2)nc1-c1cccs1,,21.3 µM (active)
COc1ccc(-n2ncc3c(N4CCCc5ccccc54)ncnc32)cc1,,1.35 µM (active)
CC1(C)C(c2cccs2)=[N+]([O-])C2(CCCCC2=O)N1O (configuration not stated),-7.11% (inactive),
CCOC(=O)c1cnc(SCC(=O)Nc2cccc(OC)c2)nc1N,-2.7% (inactive),
CCc1ccc(-c2cc(C(=O)NN3CCN(C)CC3)c3ccccc3n2)cc1,,2.69 µM (active)

Compound,"activity change, negative = inhibition",Potency
O=C(Nc1ccc2c(c1)CCC2)c1cccc(S(=O)(=O)Nc2ccccc2Cl)c1,,21.3 µM (active)
COc1ccc(CCNC(=O)c2cc3cccc4c3n2CC(C)S4)c(OC)c1OC (configuration not stated),-16.9% (inactive),
O=C(/C=C/Nc1ccccc1)c1cnc(-c2ccccc2)s1,-5.04% (inactive),
COc1cc(OC)c(C(=O)Nc2ccc(N(C)C)cc2)cc1OC,,10.7 µM (active)
Cc1ccc(CNC(=O)Cn2c(=O)ccc3cc(S(=O)(=O)N4CCCC4)ccc32)cc1,-6.95% (inactive),
CCCN(CCC)C(=O)Cn1c(=O)n(-c2ccc(Cl)cc2)c(=O)c2c3c(sc21)CCCCC3,4.78% (inactive),
COc1ccc(OC)c2sc(N3CCN(C(=O)C4COc5ccccc5O4)CC3)nc12 (configuration not stated),-1.76% (inactive),
O=C(O)Cc1ccc(NCc2ccccc2Cl)cc1,,7.57 µM (active)
Fc1ccc(CN2CCc3nc(Nc4ccccc4)ncc3C2)cc1F,-10.5% (inactive),
CCOc1ccc(C(CCc2ccccc2)NC(=O)c2ccc(OC)c(OC)c2)cc1OCC (configuration not stated),-1.05% (inactive),
CCOC(=O)c1sc(NC(=O)C2CSC3(C)CCC(=O)N23)nc1C (configuration not stated),0.346% (inactive),
O=C(N/N=C/c1ccc(O)c(O)c1)C1c2ccccc2Oc2ccccc21,-0.323% (inactive),
Cc1cc(OCC(=O)Nc2ncn[nH]2)c(C)c(C)c1Br,-0.153% (inactive),
CCCCSc1nnc(-c2ccc(C)cc2)o1,,2.69 µM (active)
CCOc1ccc(CNCCSc2nnnn2C)cc1,6.42% (inactive),
O=C(NNS(=O)(=O)c1ccc([N+](=O)[O-])cc1)C1CCCCC1,1.02% (inactive),
O=C(O)CCCCCNc1ncnc2ccc(Br)cc12,0.793% (inactive),
CCOC(=O)CN1C(C(=O)c2ccccc2)=C(OC(=O)C(C)(C)C)c2ccccc2S1(=O)=O,3.84% (inactive),
CCOC(=O)CSC1=Nc2ccccc2C2=NC(CCC(=O)NCc3ccc(F)cc3)C(=O)N12 (configuration not stated),2.71% (inactive),
Cc1ccc(Cn2c(CCCNC(=O)C3CCCCC3)nc3ccccc32)cc1,-16.9% (inactive),
CCNCCC(=O)N1c2ccccc2Sc2ccc(NC(=O)OCC)cc21,2.62% (inactive),
CCc1ccc2oc(-c3ccc(NC(=O)c4cc5ccccc5o4)cc3)nc2c1,-0.596% (inactive),
CCOCCOC(=O)C1=C(C)NC(=O)NC1c1ccc2c(c1)OCO2 (configuration not stated),-0.485% (inactive),
CC(=O)Nc1c(C)nn(-c2ccccc2)c1N1CCC(C(=O)Nc2cc(Cl)ccc2C)CC1,-9.72% (inactive),
